Key:
ETS1 [1] = biological target: T1, ETS1 (UniProt P14921); assay: ETS1 binding intensity (PBM fluorescence), ETS1 alone (arbitrary fluorescence units); higher = stronger binding; conditions: ETS1 concentration 1 nM; RUNX1 concentration 0 nM
T1 sequence: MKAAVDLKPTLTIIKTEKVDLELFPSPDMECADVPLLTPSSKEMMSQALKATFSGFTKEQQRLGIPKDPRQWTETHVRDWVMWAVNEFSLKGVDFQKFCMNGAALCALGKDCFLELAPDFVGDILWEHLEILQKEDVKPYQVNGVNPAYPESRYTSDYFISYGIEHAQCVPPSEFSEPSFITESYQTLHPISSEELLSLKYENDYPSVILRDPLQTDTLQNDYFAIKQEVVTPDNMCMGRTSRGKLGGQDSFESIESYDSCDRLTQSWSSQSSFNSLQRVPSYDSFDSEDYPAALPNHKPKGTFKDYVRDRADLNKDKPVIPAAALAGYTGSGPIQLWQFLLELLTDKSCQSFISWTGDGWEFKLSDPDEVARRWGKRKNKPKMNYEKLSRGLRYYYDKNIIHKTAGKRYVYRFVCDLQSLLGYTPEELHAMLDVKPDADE

RUNX1 [2] = biological target: RUNX1 (UniProt Q01196); assay: RUNX1 binding intensity (PBM fluorescence), RUNX1 alone (arbitrary fluorescence units); higher = stronger binding; conditions: RUNX1 concentration 2 nM; ETS1 concentration 0 nM
Sequence of RUNX1 (Q01196 whole entry): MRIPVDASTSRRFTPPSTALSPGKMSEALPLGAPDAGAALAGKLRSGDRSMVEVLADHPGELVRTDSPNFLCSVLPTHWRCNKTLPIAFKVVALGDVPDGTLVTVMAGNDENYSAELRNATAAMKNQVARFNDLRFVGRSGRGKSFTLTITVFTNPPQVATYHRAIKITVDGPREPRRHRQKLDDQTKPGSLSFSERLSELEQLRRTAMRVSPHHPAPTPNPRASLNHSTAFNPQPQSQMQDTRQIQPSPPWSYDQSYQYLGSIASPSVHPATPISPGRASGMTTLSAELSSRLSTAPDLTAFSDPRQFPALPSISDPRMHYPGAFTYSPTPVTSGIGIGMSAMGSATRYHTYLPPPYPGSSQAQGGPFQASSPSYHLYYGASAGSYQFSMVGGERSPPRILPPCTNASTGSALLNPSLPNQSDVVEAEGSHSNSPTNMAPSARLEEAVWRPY
Protocol: (§1)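 Cooperative gcPBM on 36-bp genomic probes with neighbouring ETS1 and RUNX1 sites. Recombinant human RUNX1 (2 nM) was incubated alone or with ETS1 (25 nM) and detected with anti-RUNX1 antibody plus Alexa488 secondary. Values are medians over 4 replicate spots; the RUNX1+ETS1 data were normalised to the RUNX1-only data. The probes sit in constant array flanks that are not printed.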

ETS1 [3] = biological target: T1, ETS1; assay: ETS1 binding intensity (PBM fluorescence) in presence of RUNX1, normalised to ETS1-only experiment (arbitrary fluorescence units); higher = stronger binding; conditions: ETS1 concentration 1 nM; RUNX1 concentration 25 nM
RUNX1 [4] = biological target: RUNX1 (UniProt Q01196); assay: RUNX1 binding intensity (PBM fluorescence) in presence of ETS1, normalised to RUNX1-only experiment (arbitrary fluorescence units); higher = stronger binding; conditions: RUNX1 concentration 2 nM; ETS1 concentration 25 nM
Protocol: as §1
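Throughout, for RUNX1 binding intensity (PBM fluorescence) in presence of ETS1, normalised to RUNX1-only experiment: Full-length recombinant human ETS1 or RUNX1 bound to double-stranded 36-bp genomic probes on microarrays, detected by protein-specific primary antibody and Alexa488 secondary, spot fluorescence as median of four replicate spots.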
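Throughout, for RUNX1 binding intensity (PBM fluorescence), RUNX1 alone: Full-length recombinant human RUNX1 bound to double-stranded 36-bp genomic probes on a high-density microarray, scored as Alexa488 fluorescence per spot via anti-RUNX1 antibody, median of four replicate spots.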

| Sequence | ETS1 binding intensity (ETS1 [1]) | RUNX1 binding intensity (RUNX1 [2]) | ETS1 binding intensity (ETS1 [3]) | RUNX1 binding intensity (RUNX1 [4]) |
| --- | --- | --- | --- | --- |
| CCTCGCCCCCTTCCGCACCCACCCCACCGCGCTCCG | 807 | 2040 | 786 | 2360 |
| GACAGGAAGCCCGCGGCAGCCTCCGTGGTTGCAGAT | 562 | 773 | 687 | 1090 |
| GTTCCTTTGAAAGCAGGATGTGGTTTGCCCCAGCTT | 5390 | 881 | 29200 | 3730 |
| GCACTCATTTCCTGTCCCCTGTGGTTTAAAGGTTTT | 1990 | 1260 | 4620 | 4770 |
| CTTACCTACAGTTCCGCTTGCTGTGGTTTCAGTTAC | 403 | 1040 | 843 | 2060 |
| AGCTGTTTGGTCACAGGATGTGGTTATTAGAATAGG | 4800 | 894 | 27900 | 4040 |
| TACAGCTGGAACGTCCTGTGGTTAACATTCTGCTCT | 423 | 1130 | 568 | 1970 |
| AGTGGATAGCACTTCCTTCTCTTACCACAGTTCCTT | 365 | 1020 | 558 | 1610 |
| TTCAGAAAAAAAGGAAGTGGTAAATTCTTGCTGATT | 1890 | 775 | 3620 | 1500 |
| TGACAGACCCGGAAATAAGAGGAGACCACACACTTG | 1900 | 894 | 2660 | 1410 |
| ACCATATCCTGAGAATGAACCATGTGGTGGATGCAC | 519 | 795 | 487 | 1270 |
| ATCTCCACATCCTCCCCATCGACCGCATGGTTTACC | 439 | 1970 | 653 | 3450 |
| TTTACTGAGAGGAAGTGGTTCTTGTGGGTGAAGGTC | 2420 | 898 | 6070 | 1530 |
| GCACCGTACCCGGAACTGCTCCCTCCCGCAGGCGCA | 539 | 930 | 540 | 950 |
| GAGCGCAGGACGGAAGCTCGGTGCGGGTGCGGCCTC | 964 | 702 | 938 | 917 |
| CGCCTACTCTACTTCCGCGGTCGGCCGGGTAAGGAC | 603 | 2130 | 754 | 2900 |
| TTAGGCAGAGCTCATTTCCGCCCACATCAAAAGTAA | 1710 | 867 | 1990 | 1110 |
| GATCTGTGCTCAGGATGTGGTGAGAGAATAAGGAAG | 1210 | 753 | 2870 | 1050 |
| CGGCATCTGACAGGATGTGGGCAGGGAGAGAGAGAC | 3780 | 1270 | 9220 | 4210 |

| Sequence | ETS1 binding intensity (ETS1 [1]) | RUNX1 binding intensity (RUNX1 [2]) | ETS1 binding intensity (ETS1 [3]) | RUNX1 binding intensity (RUNX1 [4]) |
| --- | --- | --- | --- | --- |
| GGCATTCACTTCCGGTCTGGGGCCTGCGGCGGCGGC | 18600 | 793 | 19400 | 2260 |
| GCCAGGGCAGGAAGTTGCTAACCGCCCCAGAGCAGG | 2840 | 804 | 4850 | 1460 |
| CCTTCCTTCCTGCTGTGTACGTTGTGGTCACAGCAC | 419 | 1240 | 932 | 3550 |
| ACGTTTCGGGGTTTCCGGGCCAGCGGTTTCGGGCGC | 702 | 937 | 1140 | 2050 |
| CTTGTGCCTACATCCTGTAGCTGTGGTTTAGGGACG | 1420 | 887 | 6810 | 2050 |
| ACAACTTCCTGTGGGATTTTTGGTGTCTGCGGCTCA | 818 | 811 | 858 | 2810 |
| CAAAGGTTAAATGCAGGATGTGGTTTCTGCAGACTC | 2750 | 922 | 25400 | 3990 |
| AACAACAGGATGCTCTCTAGTCTAACAGTGGTAACA | 847 | 866 | 820 | 1020 |
| GGCACTTCCGGTCCTGACCTGAAGCGGTAACCGTCA | 8390 | 719 | 8600 | 1820 |
| ATGGTGTAGAGAGGATGTGGGCTTTAAGGTCAGAGA | 1140 | 706 | 1690 | 1000 |
| CAACTTCCGGGGCCGGTTGCCTGGCAACCGCAGGAG | 812 | 965 | 3940 | 3790 |
| AGAGCGAGGAGGACTTCCTGCGGCAGGTCGGCGTGA | 635 | 652 | 622 | 1080 |
| TGGGTACTTCCTGTGACAAATCGAGTTGACCACATG | 1190 | 678 | 2230 | 1720 |
| CTGTGCGAGGCAGGATGTGGTCTCCCGCCACCAGGG | 5450 | 788 | 13800 | 3160 |
| CAGGCACACATCCGGGAGCGGCCTGCGCCGCAAGGC | 608 | 773 | 661 | 1560 |
| CGAGCTCGGTGTTCCGCTTTTTGTGGGCCGGGTGGG | 467 | 1080 | 478 | 903 |
| CCTGGGGGGCCGGAAGCCCCGCTGCGGCCCCAGCCC | 3060 | 737 | 2480 | 1130 |
| AAGAGGAAGTCCCAAATTGCTTTTTAACCACCAACA | 522 | 849 | 874 | 888 |
